Assay results taken from PubChem BioAssay.
Inconclusive results are not listed. Activity calls are given as the source filed them.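 How the source made its calls, unless noted: active means normalized viability below 100% at a tested concentration; inactive means the rest.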

Experiments:
[1] = viability loss in pontine glioma line – cell-based, SU-DIPG-XVII, MIPE5.0, CellTiter-Glo, qHTS, dose response (AID 1347060; cut-off not given, nearly all actives have AC50 up to about 26 µM;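 on AC50: cells exposed to compound for 48 hours before viability readout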); details: CellTiter-Glo ATP luminescence
[2] = viability loss in pontine glioma line – cell-based, JHH-DIPG-1, MIPE4.0, CellTiter-Glo, qHTS, dose response (AID 1347062; cut-off not given, nearly all actives have AC50 up to about 27 µM;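 on AC50: cells exposed to compound for two days before readout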); details: JHH-DIPG-1 viability, CellTiter-Glo ATP luminescence
[3] = viability loss in pontine glioma line – cell-based, SU-DIPG-XIII, MIPE5.0, CellTiter-Glo, qHTS, dose response (AID 1347064; cut-off not given, nearly all actives have AC50 up to about 23 µM;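 on AC50: cells exposed to compound for 48 hours before the viability read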); details: CellTiter-Glo ATP luminescence
[4] = viability loss in pontine glioma line – cell-based, SU-DIPG-XXV, MIPE5.0, CellTiter-Glo, qHTS, dose response (AID 1347065; cut-off not given, nearly all actives have AC50 up to about 26 µM;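 further: cells exposed to compound for 48 hours before ATP readout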); details: CellTiter-Glo ATP luminescence
[5] = growth inhibition of DIPG cells – cell-based, MIPE4.0 library, CellTiter-Glo luminescence, qHTS (AID 1347066; cut-off not given, nearly all actives have AC50 up to about 30 µM;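 further: cells exposed to compound for 48 hours before readout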); details: SU-DIPG-VI viability, CellTiter-Glo ATP luminescence
[6] = JHH-DIPG-1 glioma cell viability, MIPE5.0 library, CellTiter-Glo luminescence, qHTS (AID 1347067; cut-off not given, nearly all actives have AC50 up to about 26 µM;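 further: cells exposed to compound for 48 hours before readout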); details: JHH-DIPG-1 glioma viability, CellTiter-Glo ATP luminescence
[7] = growth inhibition of DIPG cells – cell-based, MIPE5.0 library, qHTS (AID 1347068; cut-off not given, nearly all actives have IC50 up to about 30 µM;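 on IC50: cells exposed to compound for 48 hours before viability readout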); details: SU-DIPG-XXV viability
[8] = viability loss with induced miR-34 in A549 – imaging, A549 dox-inducible miR-34, nuclei and caspase counts, primary screen (AID 1347080;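 active means compounds whose cell count with miR-34 switched on is under 0.7 times the count with it off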); details: A549 miR-34 inducible, Hoechst nuclei count, 48 h
[9] = compounds altering HSF1 focus formation in cells – imaging, Selleck Cancer Library (AID 1347162; in the data active means plate-normalised HSF1 focus index below about 0.46); details: human cells, HSF1 nuclear foci imaging, at 10 µM; SSMD: measured here: HSF1 foci SSMD mean; cell count: measured here: cell number; plate-normalised HSF1 focus index: stronger effect = lower value
[10] = MELAS cybrid and Rieske KO viability enhancers – cell-based, MELAS cybrids, Rieske KO mouse fibroblasts, CellTiter-Glo, primary screen (AID 1508586;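 active means mean z-score across replicates of 1.96 or higher in either the MELAS or the Rieske mutant cell line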;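 further: z relative to plate mean and SD of compound and empty wells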); details: low glucose
[11] = drug combination growth inhibition, ovarian cancer – cell-based, oncology-focused library, rucaparib conditional, profiling panel (AID 1508598); details: patient-derived ovarian cancer cells, CellTiter-Glo viability, 144 h, stronger effect = lower value
[12] = at 0.000305 µM, OCI-C5x cells, with rucaparib 10 µM, 100% = cells with rucaparib alone
[13] = at 0.000305 µM, OCI-C5x cells, without rucaparib
[14] = at 0.000305 µM, OCI-P5x cells, with rucaparib 20 µM, 100% = cells with rucaparib alone
[15] = at 0.000305 µM, OCI-P5x cells, without rucaparib
[16] = at 0.00122 µM, OCI-C5x cells, with rucaparib 10 µM, 100% = cells with rucaparib alone
[17] = at 0.00122 µM, OCI-C5x cells, without rucaparib
[18] = at 0.00122 µM, OCI-P5x cells, with rucaparib 20 µM, 100% = cells with rucaparib alone
[19] = at 0.00122 µM, OCI-P5x cells, without rucaparib
[20] = at 0.00488 µM, OCI-C5x cells, with rucaparib 10 µM, 100% = cells with rucaparib alone
[21] = at 0.00488 µM, OCI-C5x cells, without rucaparib
[22] = at 0.00488 µM, OCI-P5x cells, with rucaparib 20 µM, 100% = cells with rucaparib alone
[23] = at 0.00488 µM, OCI-P5x cells, without rucaparib
[24] = at 0.0195 µM, OCI-C5x cells, with rucaparib 10 µM, 100% = cells with rucaparib alone
[25] = at 0.0195 µM, OCI-C5x cells, without rucaparib
[26] = at 0.0195 µM, OCI-P5x cells, with rucaparib 20 µM, 100% = cells with rucaparib alone
[27] = at 0.0195 µM, OCI-P5x cells, without rucaparib
[28] = at 0.0781 µM, OCI-C5x cells, with rucaparib 10 µM, 100% = cells with rucaparib alone
[29] = at 0.0781 µM, OCI-C5x cells, without rucaparib
[30] = at 0.0781 µM, OCI-P5x cells, with rucaparib 20 µM, 100% = cells with rucaparib alone
[31] = at 0.0781 µM, OCI-P5x cells, without rucaparib
[32] = at 0.313 µM, OCI-C5x cells, with rucaparib 10 µM, 100% = cells with rucaparib alone
[33] = at 0.313 µM, OCI-C5x cells, without rucaparib
[34] = at 0.313 µM, OCI-P5x cells, with rucaparib 20 µM, 100% = cells with rucaparib alone
[35] = at 0.313 µM, OCI-P5x cells, without rucaparib
[36] = at 1.25 µM, OCI-C5x cells, with rucaparib 10 µM, 100% = cells with rucaparib alone
[37] = at 1.25 µM, OCI-C5x cells, without rucaparib
[38] = at 1.25 µM, OCI-P5x cells, with rucaparib 20 µM, 100% = cells with rucaparib alone
[39] = at 1.25 µM, OCI-P5x cells, without rucaparib
[40] = at 5 µM, OCI-C5x cells, with rucaparib 10 µM, 100% = cells with rucaparib alone
[41] = at 5 µM, OCI-C5x cells, without rucaparib
[42] = at 5 µM, OCI-P5x cells, with rucaparib 20 µM, 100% = cells with rucaparib alone
[43] = at 5 µM, OCI-P5x cells, without rucaparib

Cn1cc(/C=C/C(=O)c2cccc(F)c2)cc1/C=C/C(=O)NO
inactive: outcome [2] | outcome [5]
active: AC50 [1] 3.72 µM | AC50 [3] 2.35 µM | AC50 [4] 5.25 µM | AC50 [6] 13.2 µM

N#Cc1cc(NC(=O)Nc2nnc(-c3ccncc3)s2)ccc1-c1cn[nH]c1
active: AC50 [1] 0.372 µM
inactive: outcome [2] | outcome [3] | outcome [4] | outcome [5] | outcome [7]

COc1ccc(S(=O)(=O)Nc2cccnc2Nc2ccc(O)cc2)cc1
962: cell count ([8]; measured here: total cells without miR-34 induction)
-0.295: z-score ([10]; Rieske KO mouse fibroblast survival, CellTiter-Glo 72 h)
1.94: SSMD [9]
1190: cell count ([8]; measured here: total cells with miR-34 induction, stronger effect = lower value)
7150: cell count [9]
0.79: fold change ([8]; measured here: relative caspase fold change +Dox/-Dox)
active: AC50 [1] 0.263 µM | AC50 [2] 0.166 µM | AC50 [3] 0.468 µM | AC50 [6] 0.468 µM | IC50 [7] 10.5 µM | viability [11, 32] 58.8% | viability [11, 33] 76.1% | viability [11, 34] 94.4% | viability [11, 35] 28.4% | viability [11, 36] 50% | viability [11, 37] 49.6% | viability [11, 38] 72.9% | viability [11, 39] 23% | viability [11, 40] 43.3% | viability [11, 41] 62% | viability [11, 42] 70.9% | viability [11, 43] 17.9%
inactive: fold change ([8]; stronger effect = lower value, cell number ratio, induced over uninduced) 1.24 | plate-normalised HSF1 focus index [9] 1.07 | z-score ([10]; MELAS cybrid survival, CellTiter-Glo 48 h, stronger effect = higher value) 0.679 | viability [11, 12] 111% | viability [11, 13] 122% | viability [11, 14] 117% | viability [11, 15] 128% | viability [11, 16] 119% | viability [11, 17] 133% | viability [11, 18] 118% | viability [11, 19] 119% | viability [11, 20] 119% | viability [11, 21] 133% | viability [11, 22] 112% | viability [11, 23] 121% | viability [11, 24] 113% | viability [11, 25] 128% | viability [11, 26] 108% | viability [11, 27] 122% | viability [11, 28] 110% | viability [11, 29] 134% | viability [11, 30] 111% | viability [11, 31] 111%

O=C(Nc1cc(Cl)cc2c1[nH]c1cnccc12)c1cccnc1
inactive: outcome [1] | outcome [2] | outcome [3] | outcome [4] | outcome [5] | outcome [6] | outcome [7]

Cc1ccc(C(=O)N(CCCN)[C@@H](c2nc3cc(Cl)ccc3c(=O)n2Cc2ccccc2)C(C)C)cc1
active: AC50 [1] 0.0166 µM | AC50 [2] 13.2 µM | AC50 [3] 5.9 µM | AC50 [4] 0.00934 µM | AC50 [6] 9.34 µM | IC50 [7] 0.0166 µM | viability [11, 14] 95.5% | viability [11, 16] 90.5% | viability [11, 18] 78.5% | viability [11, 19] 81.4% | viability [11, 20] 44.7% | viability [11, 21] 76.6% | viability [11, 22] 68.7% | viability [11, 23] 66.4% | viability [11, 24] 43.1% | viability [11, 25] 55.9% | viability [11, 26] 51.4% | viability [11, 27] 21.1% | viability [11, 28] 47.4% | viability [11, 29] 65.7% | viability [11, 30] 55.4% | viability [11, 31] 24.5% | viability [11, 32] 56.5% | viability [11, 33] 65.1% | viability [11, 34] 54.8% | viability [11, 35] 22.4% | viability [11, 36] 50.7% | viability [11, 37] 61.5% | viability [11, 38] 56.9% | viability [11, 39] 24.3% | viability [11, 40] 6.32% | viability [11, 41] 47.8% | viability [11, 42] 26.6% | viability [11, 43] 17.1%
-9.79: SSMD [9]
3920: cell count [9]
inactive: plate-normalised HSF1 focus index [9] 0.497 | viability [11, 12] 104% | viability [11, 13] 109% | viability [11, 15] 101% | viability [11, 17] 116%
